Reference: PubChem BioAssay AID1159580 (chemical genetic matrix, 2015)
Out of some 5,500 compounds screened, about 2,000 (36%) were called active. Not shown: some 18% with an inconclusive outcome. Cut-off read from the data, not from the text of the source: active = normalized growth mostly below about 0.91 (no sharp cut-off); inconclusive = no clear call, values can overlap the other calls; inactive = mostly above about 0.92. The list shows a part of the results.

Assay: chemical genetic growth profiling, strain panel (AID 1159580);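 note: tested at 20 µM; growth read once vehicle control cultures reached saturation at 30 °C; 1 = growth at the plate median or of vehicle wells; lower values mean less growth of the strain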
Details: growth OD
[1] = S. cerevisiae deletion strains, locus YDL101C, strain DUN1, hits give low values
[2] = S. cerevisiae deletion strains, locus YHR030C, strain SLT2, hits give low values

Measured: normalized growth

COCCCNC(=S)N/N=C\c1cc(Cl)cc(Cl)c1O
active: [2] 0.797 | S. cerevisiae deletion strains, locus YPL256C, strain CLN2, hits give low values 0.859
inactive: S. cerevisiae deletion strains, locus YAR019C, strain CDC15, hits give low values 0.958 | S. cerevisiae deletion strains, locus YBL105C, strain PKC1, hits give low values 0.946 | S. cerevisiae deletion strains, locus YBR135W, strain CKS1, hits give low values 0.957 | S. cerevisiae deletion strains, locus YBR136W, strain MEC1, hits give low values 0.956 | S. cerevisiae deletion strains, locus YBR160W, strain CDC28, hits give low values 0.965 | S. cerevisiae deletion strains, locus YDL017W, strain CDC7, hits give low values 0.951 | S. cerevisiae deletion strains, locus YDL028C, strain MPS1, hits give low values 0.951 | [1] 0.959 | S. cerevisiae deletion strains, locus YDL108W, strain KIN28, hits give low values 0.961 | S. cerevisiae deletion strains, locus YDL132W, strain cdc53, hits give low values 0.958 | S. cerevisiae deletion strains, locus YDL214C, strain PRR2, hits give low values 0.942 | S. cerevisiae deletion strains, locus YDR052C, strain DBF4, hits give low values 0.956 | S. cerevisiae deletion strains, locus YDR054C, strain cdc34, hits give low values 0.947 | S. cerevisiae deletion strains, locus YDR226W, strain ADK1, hits give low values 0.951 | S. cerevisiae deletion strains, locus YDR477W, strain SNF1, hits give low values 0.914 | S. cerevisiae deletion strains, locus YER123W, strain YCK3, hits give low values 0.944 | S. cerevisiae deletion strains, locus YER133W, strain GLC7, hits give low values 0.924 | S. cerevisiae deletion strains, locus YFL009W, strain cdc4, hits give low values 0.952 | S. cerevisiae deletion strains, locus YFL029C, strain CAK1, hits give low values 0.958 | S. cerevisiae deletion strains, locus YFR003C, strain YPI1, hits give low values 0.954 | S. cerevisiae deletion strains, locus YFR019W, strain FAB1, hits give low values 0.962 | S. cerevisiae deletion strains, locus YFR028C, strain CDC14, hits give low values 0.968 | S. cerevisiae deletion strains, locus YGR040W, strain KSS1, hits give low values 0.927 | S. cerevisiae deletion strains, locus YGR052W, strain FMP48, hits give low values 0.942 | S. cerevisiae deletion strains, locus YGR092W, strain DBF2, hits give low values 0.783 | S. cerevisiae deletion strains, locus YHR079C, strain IRE1, hits give low values 0.903 | S. cerevisiae deletion strains, locus YHR082C, strain KSP1, hits give low values 0.983 | S. cerevisiae deletion strains, locus YHR205W, strain SCH9, hits give low values 0.853 | S. cerevisiae deletion strains, locus YIL147C, strain SLN1, hits give low values 0.957 | S. cerevisiae deletion strains, locus YJL095W, strain BCK1, hits give low values 0.904 | S. cerevisiae deletion strains, locus YJL128C, strain PBS2, hits give low values 0.924 | S. cerevisiae deletion strains, locus YJL157C, strain FAR1, hits give low values 0.918 | S. cerevisiae deletion strains, locus YJR016C, strain ILV3, hits give low values 0.957 | S. cerevisiae deletion strains, locus YJR066W, strain TOR1 (second series), hits give low values 0.887 | S. cerevisiae deletion strains, locus YJR066W, strain TOR1, hits give low values 0.957 | S. cerevisiae deletion strains, locus YKL048C, strain ELM1, hits give low values 0.936 | S. cerevisiae deletion strains, locus YKL067W, strain YNK1, hits give low values 0.953 | S. cerevisiae deletion strains, locus YKL101W, strain HSL1, hits give low values 0.946 | S. cerevisiae deletion strains, locus YKL193C, strain SDS22, hits give low values 0.953 | S. cerevisiae deletion strains, locus YKL203C, strain TOR2, hits give low values 0.953 | S. cerevisiae deletion strains, locus YLR113W, strain HOG1, hits give low values 0.904 | S. cerevisiae deletion strains, locus YLR133W, strain CKI1, hits give low values 0.924 | S. cerevisiae deletion strains, locus YLR403W, strain SFP1, hits give low values 0.889 | S. cerevisiae deletion strains, locus YML070W, strain DAK1, hits give low values 0.95 | S. cerevisiae deletion strains, locus YMR001C, strain CDC5, hits give low values 0.956 | S. cerevisiae deletion strains, locus YMR205C, strain PFK2 (second series), hits give low values 0.943 | S. cerevisiae deletion strains, locus YMR277W, strain FCP1, hits give low values 0.962 | S. cerevisiae deletion strains, locus YNL006W, strain LST8, hits give low values 0.963 | S. cerevisiae deletion strains, locus YNL020C, strain ARK1, hits give low values 0.903 | S. cerevisiae deletion strains, locus YNL161W, strain CBK1, hits give low values 0.959 | S. cerevisiae deletion strains, locus YNL183C, strain NPR1, hits give low values 0.988 | S. cerevisiae deletion strains, locus YNL207W, strain RIO2, hits give low values 0.957 | S. cerevisiae deletion strains, locus YNL222W, strain SSU72, hits give low values 0.962 | S. cerevisiae deletion strains, locus YNL307C, strain MCK1 (second series), hits give low values 0.909 | S. cerevisiae deletion strains, locus YOL078W, strain AVO1, hits give low values 0.962 | S. cerevisiae deletion strains, locus YOL136C, strain PFK27, hits give low values 0.953 | S. cerevisiae deletion strains, locus YOR061W, strain CKA2, hits give low values 0.951 | S. cerevisiae deletion strains, locus YOR119C, strain RIO1, hits give low values 0.989 | S. cerevisiae deletion strains, locus YOR231W, strain MKK1, hits give low values 0.943 | S. cerevisiae deletion strains, locus YOR329C, strain SCD5, hits give low values 0.96 | S. cerevisiae deletion strains, locus YPL031C, strain PHO85, hits give low values 0.904 | S. cerevisiae deletion strains, locus YPL153C, strain RAD53, hits give low values 0.903 | S. cerevisiae deletion strains, locus YPL204W, strain HRR25, hits give low values 0.882 | S. cerevisiae deletion strains, locus YPL209C, strain IPL1, hits give low values 0.962 | S. cerevisiae deletion strains, locus YPR025C, strain CCL1, hits give low values 0.961 | S. cerevisiae deletion strains, locus YPR106W, strain ISR1, hits give low values 0.955 | S. cerevisiae deletion strains, locus YPR111W, strain DBF20, hits give low values 0.96 | S. cerevisiae deletion strains, strain NNK1, hits give low values 0.955 | S. cerevisiae deletion strains, strain TSCII, hits give low values 0.956

CCOC(=O)N/N=C\c1ccccc1OCC
inactive: S. cerevisiae deletion strains, locus YAL013W, strain DEP1, hits give low values 1.02 | S. cerevisiae deletion strains, locus YBR229C, strain ROT2, hits give low values 0.998 | S. cerevisiae deletion strains, locus YCL061C, strain MRC1, hits give low values 1.02 | [1] 1.01 | S. cerevisiae deletion strains, locus YDL134C, strain PPH21, hits give low values 1.02 | S. cerevisiae deletion strains, locus YDR150W, strain NUM1, hits give low values 0.923 | S. cerevisiae deletion strains, locus YEL061C, strain CIN8, hits give low values 1.02 | S. cerevisiae deletion strains, locus YGR078C, strain PAC10, hits give low values 1 | S. cerevisiae deletion strains, locus YGR229C, strain SMI1, hits give low values 1.01 | [2] 1.02 | S. cerevisiae deletion strains, locus YHR087W, strain rtc3, hits give low values 0.992 | S. cerevisiae deletion strains, locus YJR043C, strain POL32, hits give low values 1.02 | S. cerevisiae deletion strains, locus YJR075W, strain HOC1, hits give low values 0.985 | S. cerevisiae deletion strains, locus YKL190W, strain CNB1, hits give low values 1 | S. cerevisiae deletion strains, locus YLR039C, strain RIC1, hits give low values 0.931 | S. cerevisiae deletion strains, locus YLR058C, strain SHM2 (second series), hits give low values 0.995 | S. cerevisiae deletion strains, locus YLR085C, strain ARP6, hits give low values 1.04 | S. cerevisiae deletion strains, locus YLR262C, strain YPT6, hits give low values 0.917 | S. cerevisiae deletion strains, locus YML094W, strain GIM5, hits give low values 1.02 | S. cerevisiae deletion strains, locus YMR219W, strain ESC1, hits give low values 0.997 | S. cerevisiae deletion strains, locus YMR263W, strain SAP30, hits give low values 1.03 | S. cerevisiae deletion strains, locus YNL128W, strain TEP1, hits give low values 1.01 | S. cerevisiae deletion strains, locus YNL153C, strain GIM3, hits give low values 1.02 | S. cerevisiae deletion strains, locus YNL298W, strain CLA4 (second series), hits give low values 1.03 | S. cerevisiae deletion strains, locus YNL322C, strain KRE1, hits give low values 1 | S. cerevisiae deletion strains, locus YNR030W, strain Alg12, hits give low values 1.02 | S. cerevisiae deletion strains, locus YOL006C, strain TOP1, hits give low values 1.06 | S. cerevisiae deletion strains, locus YPL055C, strain LGE1, hits give low values 0.98 | S. cerevisiae deletion strains, locus YPL241C, strain CIN2, hits give low values 1.02 | S. cerevisiae deletion strains, locus YPR135W, strain CTF4, hits give low values 1.03 | S. cerevisiae strains, strain wild type, hits give low values 1.01
